Data taken from PubChem BioAssay (NCI).
Where “and” joins values, the source holds several entries; their conditions need not be identical. Identical values can stand only once. This is part of a sample that, as a whole, favours compounds with a hit. Of some 83,000 tested, about 20% had one in any assay.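 Cells were grown in 96-well plates and exposed to the test compound at a single concentration for 48 hours; results are reported as percent growth, with values below 10 considered active.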 A number with no mark means an inactive call. Calls of active or inactive are those of the source.

Tested on: MDA-MB-468 breast
Experiment: NCI-60 one-dose screen, 48 h (100 = growth as untreated, 0 = no growth, -100 = all killed)
Conditions: 10 µM unless noted

SMILES	growth
O=C(NC(CSSCC(NC(=O)c1ccccc1)C(=O)O)C(=O)O)c1ccccc1 (stereo not given)	111%
Cc1ccc(NC(=O)N[C@@H](Cc2cc(F)cc(F)c2)C(=O)NC2C(=O)N3CCC[C@H]3C(=O)N3CCCC[C@H]3C(=O)N[C@@H](C)C(=O)N3C[C@H](C)C[C@H]3C(=O)O[C@H]2C)c(F)c1 (stereo not given in full)	-12.1% (active)
Cc1c(O)c(=O)ccn1-c1nc2ccccc2s1	103%
C=C(C)[C@@H]1CC[C@]2(COC)CC[C@]3(C)[C@H](CC[C@@H]4[C@@]5(C)CCCNC(C)(C)[C@@H]5CC[C@]43C)[C@@H]12	-50.5% (active)
CC(C)COCC(CN(Cc1ccccc1)c1ccccc1)N1CCCC1 (stereo not given)	32.7%
C#CCOc1ccc(C2=NN(C)C3N=C(Cl)c4ncn(C)c4N23)cc1OCC#C (stereo not given)	86.3%
CCCCCCCCCCCCCCCCCC1=NCCCN1CCO	110%
NC(=O)N/N=C\c1ccco1	119%
COc1ccc(/C(N)=N/C(N)=N/c2nc3ccccc3s2)cc1	24.3%
C/C(=N\N=C(/C)c1cccc([N+](=O)[O-])c1)c1cccc([N+](=O)[O-])c1	86.1%
COc1ccc(C(=O)N2N=C(c3ccc(F)cc3)CC2c2cn(-c3ccccc3)nc2-c2ccccc2)cc1 (stereo not given)	60.8%
COc1ccc(OC2=C(C#N)C(=N)N3c4ccccc4Sc4ccccc4C3N2)cc1 (stereo not given)	94.5%
CCc1cnc(=S)n(-c2ccccc2)c1	117%
COc1cc2c(cc1OC)C(Sc1ccc(SC)cc1)c1c(nc(N)c(C#N)c1N)O2 (stereo not given)	-47.1% (active)
COc1ccc(C2CCCCC2=O)cc1 (stereo not given)	109%
COc1ccc(Nc2cc(Cl)ccc2C(=O)O)cn1	95.8%
CCO/C=N/C1=C(C#N)C(c2ccc(OC)cc2)c2sc3c(CC)cccc3c2O1 (stereo not given)	-21.1% (active)
CC(=O)[C@H]1CC[C@]2(C)[C@@H]1CC[C@@H]1[C@@]3(C)CC(CCC#N)(CCC#N)C(=O)C(C)(C)[C@@H]3CC[C@]12C	99.7%
CC(=O)OC/C(C)=C\CC(C)COC(C)=O (stereo not given)	98.5%
COc1ccc2c(c1)O/C(=C\c1ccc([N+](=O)[O-])o1)C2=O	-46.5% (active)

SMILES	growth
Nc1ccn([C@@H]2O[C@H](COP(=O)(O)O[C@@H]3C[C@H](n4cc(F)c(=O)[nH]c4=O)O[C@@H]3COP(=O)(O)O[C@@H]3C[C@H](n4cc(F)c(=O)[nH]c4=O)O[C@@H]3COP(=O)(O)O[C@@H]3C[C@H](n4cc(F)c(=O)[nH]c4=O)O[C@@H]3COP(=O)(O)O[C@@H]3C[C@H](n4cc(F)c(=O)[nH]c4=O)O[C@@H]3COP(=O)(O)O[C@@H]3C[C@H](n4cc(F)c(=O)[nH]c4=O)O[C@@H]3COP(=O)(O)O[C@@H]3C[C@H](n4cc(F)c(=O)[nH]c4=O)O[C@@H]3COP(=O)(O)O[C@@H]3C[C@H](n4cc(F)c(=O)[nH]c4=O)O[C@@H]3COP(=O)(O)O[C@@H]3C[C@H](n4cc(F)c(=O)[nH]c4=O)O[C@@H]3COP(=O)(O)O[C@@H]3C[C@H](n4cc(F)c(=O)[nH]c4=O)O[C@@H]3COP(=O)(O)O[C@@H]3C[C@H](n4cc(F)c(=O)[nH]c4=O)O[C@@H]3COP(=O)(O)OCCOCCOCCOCCOCCOCCO)[C@H](O)C2O)c(=O)n1 (stereo not given in full)	77%
COc1ccc(/C=C/C(=O)c2ccc(NC(=O)CSc3nc4c([nH]3)c(=O)n(C)c(=O)n4C)cc2)cc1OC	51.8%
COc1ccc(-c2nc3sccn3c2-c2ccnc(S(C)(=O)=O)n2)cc1	-25.9% (active)
COc1cc([C@@H]2c3cc4c(cc3[C@H](O)[C@H]3COC[C@@H]23)OCO4)cc(OC)c1OC	58%
CCCN(CCSSCCNc1nc(N(C)O)nc(N(C)O)n1)c1nc(N(C)O)nc(N(C)O)n1	15.8%
C=C(C)[C@@H]1CC[C@]2(C(=O)N3CCN(C)CC3)CC[C@]3(C)[C@H](CC[C@@H]4[C@@]5(C)CC[C@H](OP(=O)(OCC)OCC)C(C)(C)[C@@H]5CC[C@]43C)[C@@H]12	76.2%
O=C1c2cc3c(cc2-c2c1c1ccc(Cl)cc1c(=O)n2C[C@H](O)CO)OCO3	-53.8% (active)
CN1CCN(Cc2ccc(NC(=O)c3cncc(C#Cc4cnc(N)c5ccncc45)c3)cc2C(F)(F)F)CC1	35.5%
O=C(C[C@@]1(O)C(=O)Nc2c(Cl)ccc(Cl)c21)c1ccc(C2CC2)cc1	-4.24% (active)
N#C/C(=C\c1ccc(-c2ccc(Cl)cc2)o1)C(=O)Nc1ncc(Cc2ccc(Cl)cc2)s1	77.9%
COC12C=C/C(=C(/C(=O)OCc3csc(SC)n3)C(=O)CCCCCCCCC3(OC)C=C/C(=C(/C(=O)OCc4cnc(SC)s4)C(=O)CCCCCCCC1)O3)O2 (stereo not given)	29.5%
CC(C)(C)C(CCc1ccc(Cl)cc1)N1CCN(C2CCCCC2)CC1 (stereo not given)	58.3%
Cc1ccc(S(=O)(=O)c2nc(-c3ccccc3)oc2S(C)(=O)=O)cc1	-59.3% (active)
CCCSc1ccc2nc(NC(=O)OC)[nH]c2c1	-7.05% (active)
COc1ccc(CNc2nccnn2)cc1	88%
NC(=S)NN=C1CCCCC1	26.4%
COC(=O)c1ccc(CSc2nnc(-c3ccncc3)o2)cc1	115%
CCCCC/C=C/CCC(=O)N[C@H]1[C@H](Oc2c3cc4cc2Oc2ccc(cc2Cl)[C@@H](O[C@@H]2O[C@H](CO)[C@@H](O)[C@H](O)[C@H]2NC(C)=O)[C@@H]2NC(=O)[C@H](NC(=O)[C@@H]4NC(=O)[C@H]4NC(=O)[C@@H](Cc5ccc(c(Cl)c5)O3)NC(=O)[C@@H](N)c3ccc(O)c(c3)Oc3cc(O)cc4c3)c3ccc(O)c(c3)-c3c(O[C@H]4O[C@H](CO)[C@@H](O)[C@H](O)[C@@H]4O)cc(O)cc3[C@H](C(=O)O)NC2=O)O[C@H](CO)[C@H](O)[C@@H]1O	110%
O=[N+]([O-])c1cccc(N=Cc2ccc3c(c2)OCO3)c1	103%
CN(C)c1ccc(C(=C2C=CC(=[N+](C)C)C=C2)c2ccccc2Cl)cc1	-57.8% (active) and -84.2% (active)
